Source: PubChem BioAssay (NCI)
This is part of a sample that, as a whole, favours compounds with a hit. Of some 83,000 tested, about 20% had one in any assay.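 Values shown are percent growth following 48 h exposure of cells in 96-well plates to a single concentration of compound; below 10 was considered active.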

What was measured:
Experiment in all cases: NCI-60 one-dose screen, 48 h (100 = growth as untreated, 0 = no growth, -100 = all killed)
Settings in all cases: 10 µM unless noted
NCI-H23 lung = tested on: NCI-H23 lung
NCI-H226 lung = tested on: NCI-H226 lung
NCI-H322M lung = tested on: NCI-H322M lung
HOP-62 NSCLC = tested on: HOP-62 NSCLC
NCI-H460 lung = tested on: NCI-H460 lung
HOP-92 NSCLC = tested on: HOP-92 NSCLC
NCI-H522 lung = tested on: NCI-H522 lung
A549/ATCC NSCLC = tested on: A549/ATCC NSCLC
786-0 renal = tested on: 786-0 renal
COLO 205 colon = tested on: COLO 205 colon

Measured: growth

Cc1cc(C2(c3cc(C)c(O)cc3C)OS(=O)(=O)c3ccccc32)c(C)cc1O
inactive: NCI-H23 lung 106% | NCI-H226 lung 106% | NCI-H322M lung 101% | HOP-62 NSCLC 92.2% | NCI-H460 lung 108% | HOP-92 NSCLC 81.7% | NCI-H522 lung 92.2% | A549/ATCC NSCLC 97.2% | 786-0 renal 109% | COLO 205 colon 111%

O=Nc1c(-c2cccc([N+](=O)[O-])c2)nc2ncccn12
inactive: NCI-H23 lung 83.4% | NCI-H226 lung 102% | NCI-H322M lung 120% | HOP-62 NSCLC 100% | NCI-H460 lung 101% | HOP-92 NSCLC 87.4% | NCI-H522 lung 67.1% | A549/ATCC NSCLC 97.7% | 786-0 renal 93.9% | COLO 205 colon 65.1%

COC(=O)c1nc(-c2ccccc2)oc1S(=O)(=O)N1CCN(c2cccc(Cl)c2)CC1
inactive: NCI-H23 lung 97.4% | NCI-H226 lung 93.9% | NCI-H322M lung 86.7% | HOP-62 NSCLC 83% | NCI-H460 lung 82.2% | HOP-92 NSCLC 48.2% | NCI-H522 lung 53.9% | A549/ATCC NSCLC 88.7% | 786-0 renal 57% | COLO 205 colon 82.5%

Cc1ccc(-c2csc(NC(=O)CCCCl)n2)cc1
inactive: NCI-H23 lung 93.1% | NCI-H226 lung 78.5% | NCI-H322M lung 87.4% | HOP-62 NSCLC 101% | NCI-H460 lung 103% | HOP-92 NSCLC 74.8% | NCI-H522 lung 83.5% | A549/ATCC NSCLC 90.5% | 786-0 renal 87.3% | COLO 205 colon 112%

O=C(NNC(=S)Nc1ccccc1)c1cc2ccc1CCc1ccc(cc1)CC2
inactive: NCI-H23 lung 74.8% | NCI-H226 lung 78.9% | NCI-H322M lung 77.7% | HOP-62 NSCLC 64.7% | NCI-H460 lung 36.9% | HOP-92 NSCLC 48.8% | NCI-H522 lung 76% | A549/ATCC NSCLC 59.2% | COLO 205 colon 77%

COc1ccc(/C=C2/C(=O)NC(SCC(=O)N3CCN(c4cc5c(cc4F)c(=O)c(C(=O)O)cn5C4CC4)CC3)=NC2N)cc1OC (centres undefined)
inactive: NCI-H23 lung 102% | NCI-H226 lung 98.5% | NCI-H322M lung 111% | HOP-62 NSCLC 110% | NCI-H460 lung 107% | HOP-92 NSCLC 101% | NCI-H522 lung 99% | A549/ATCC NSCLC 107% | 786-0 renal 102% | COLO 205 colon 113%

S=c1[nH]nc(-c2cc3ccc2CCc2ccc(cc2)CC3)n1-c1ccccc1
inactive: NCI-H23 lung 98% | NCI-H226 lung 107% | NCI-H322M lung 96.4% | HOP-62 NSCLC 106% | NCI-H460 lung 99.6% | HOP-92 NSCLC 98.4% | NCI-H522 lung 87.3% | A549/ATCC NSCLC 93.1% | COLO 205 colon 106%

CCOC(=O)CN1/C(=N/c2sc3c(c2C(=O)OCC)CCN(C(=O)OCC)C3)SC(=O)/C1=C\C(=O)OC
inactive: NCI-H23 lung 95.8% | NCI-H226 lung 92.2% | NCI-H322M lung 98.4% | HOP-62 NSCLC 92.4% | NCI-H460 lung 99.9% | HOP-92 NSCLC 74.5% | NCI-H522 lung 76.4% | A549/ATCC NSCLC 90.4% | COLO 205 colon 101%

S=c1[nH]nc(-c2cc3ccc2CCc2ccc(cc2)CC3)n1C1CC1
inactive: NCI-H23 lung 97.8% | NCI-H226 lung 108% | NCI-H322M lung 105% | HOP-62 NSCLC 104% | NCI-H460 lung 103% | HOP-92 NSCLC 96.1% | NCI-H522 lung 89.6% | A549/ATCC NSCLC 108% | COLO 205 colon 113%

CCOC(=O)c1c(/N=C2\SC(=O)/C(=C\C(=O)OC)N2NC)sc2c1CCN(C(=O)OCC)C2
inactive: NCI-H23 lung 96.4% | NCI-H226 lung 99% | NCI-H322M lung 97.8% | HOP-62 NSCLC 99.2% | NCI-H460 lung 101% | HOP-92 NSCLC 90.6% | NCI-H522 lung 94.7% | A549/ATCC NSCLC 98.8% | COLO 205 colon 109%

COc1ccc(-n2c(=O)sc3c(Cl)nc(C)nc32)c(OC)c1
inactive: NCI-H23 lung 79.8% | NCI-H226 lung 99.4% | NCI-H322M lung 96.5% | HOP-62 NSCLC 86.1% | NCI-H460 lung 57.4% | HOP-92 NSCLC 76.9% | NCI-H522 lung 78.5% | A549/ATCC NSCLC 98.7% | 786-0 renal 99.2% | COLO 205 colon 99.4%

O=c1ccn(C2CC(O)C(O)C(CO)O2)c(=O)[nH]1 (centres undefined)
inactive: NCI-H23 lung 110% | NCI-H226 lung 142% | NCI-H322M lung 131% | HOP-62 NSCLC 107% | NCI-H460 lung 124% | HOP-92 NSCLC 121% | NCI-H522 lung 148% | A549/ATCC NSCLC 118% | 786-0 renal 109% | COLO 205 colon 113%

CCCCCCCCN(CCCCCCCC)CCCCCCNc1cc(OC)cc2cccnc12
inactive: NCI-H23 lung 55.6% | NCI-H226 lung 100% | NCI-H322M lung 88.5% | HOP-62 NSCLC 96.7% | NCI-H460 lung 92.8% | HOP-92 NSCLC 62.6% | NCI-H522 lung 92.1% | A549/ATCC NSCLC 105% | 786-0 renal 93.7% | COLO 205 colon 33.3%

CC(=O)Oc1csc(N(C(C)=O)c2cc(C(=O)O)cc(C(=O)O)c2)n1
inactive: NCI-H23 lung 93.1% | NCI-H226 lung 101% | NCI-H322M lung 99.8% | HOP-62 NSCLC 99% | NCI-H460 lung 102% | HOP-92 NSCLC 47.3% | NCI-H522 lung 93.1% | A549/ATCC NSCLC 97.1% | COLO 205 colon 99.7%
